An excerpt weighted towards active compounds, which were near 2.6% of everything screened.
Granule exo inh: lytic granule exocytosis inhibition; TALL-104 LAMP-1 surface exposure, flow cytometry; cells stimulated with thapsigargin and PMA; inhibition, % at 10 µM; actives 0.66% (n = 360,000);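 active = inhibition above about 55%, limit read from the data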
Rce1 inh: blocks yeast Ras-converting enzyme | actives 0.27% (n = 290,000) | AID 2563 | Q03530 | calls only | yeast membranes, quenched prenylated peptide cleavage fluorescence;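 active = fall in fluorescence gain of 50% or more versus controls, with final raw signal at or below 3038400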;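 also: plate controls were neutral control wells for no effect and wells lacking membranes for full effect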
Target sequence (Q03530 whole entry, looked up): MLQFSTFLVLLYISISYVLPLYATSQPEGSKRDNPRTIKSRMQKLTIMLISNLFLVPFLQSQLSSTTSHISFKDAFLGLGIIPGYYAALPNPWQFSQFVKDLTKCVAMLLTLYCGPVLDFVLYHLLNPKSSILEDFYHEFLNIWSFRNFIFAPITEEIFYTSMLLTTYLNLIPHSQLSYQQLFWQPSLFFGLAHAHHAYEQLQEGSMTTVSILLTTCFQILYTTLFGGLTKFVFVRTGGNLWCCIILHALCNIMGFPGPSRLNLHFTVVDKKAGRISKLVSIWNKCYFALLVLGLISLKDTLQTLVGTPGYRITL
PfM18AAP inh-1: PfM18AAP enzyme inhibition; recombinant PfM18AAP, H-Glu-NHMec fluorogenic cleavage; inhibition, % at 7.35 µM; actives 1.2% (n = 290,000); AID 1822;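 active = inhibition above the campaign mean inhibition over all tested compounds plus 3 SD, cut at about 28% in these data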;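 also: 0% = plate median of test compound wells and 100% = 2 mM ZnCl2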
Platelet DG rel: platelet dense granule release activity; human platelet-rich plasma, SFLLRN dense granule ATP release, luminescence; inhibition, %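 (compounds screened at 7.5 µM in platelet-rich plasma)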; actives 0.22% (n = 300,000);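 active = mean replicate score, as percent of positive control, at or above 50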
ABHD5-PLIN5 inh: blocks binding of human ABHD5 to perilipin-5; Q00G26+Q8WTS1; Split G. princeps luciferase complementation, luminescence, 4 h; inhibition, % at 4 µM; actives 0.78% (n = 360,000); AID 602281;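 active = inhibition above the mean inhibition across every tested compound plus 3 SD, cut at about 22% in these data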;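 also: 0% = DMSO only wells and the 100% control is not disclosed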
PfM18AAP inh-2: confirmation of Plasmodium falciparum M18 aspartyl aminopeptidase inhibitors | recombinant PfM18AAP, H-Glu-NHMec fluorogenic cleavage | actives 28% (n = 2,400) | shares compounds with PfM18AAP inh-1 | inhibition, % at 7.35 µM;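 active = mean inhibition over replicate wells above the hit cutoff set for the earlier primary screen, cut at about 29% in these data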;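 also: 0% = median of test compound wells and 100% = 2 mM ZnCl2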
CTSL1 counter: Cathepsin L (human) inhibition, confirmation; shares compounds with PfM18AAP inh-1; purified cathepsin L1, Z-Leu-Arg-MCA fluorescence; inhibition, % at 5.96 µM; 2,400 tested, under 10 active; AID 2178;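 active = average inhibition across replicates above the hit cutoff set in the earlier primary screen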;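 also: 0% = median of test compound wells and 100% = Z-Phe-Ala-diazomethylketone 1 µM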
Numbers without * were called inactive; i = inactive; / = not tested or not shown.

SMILES	Granule exo inh	Rce1 inh	PfM18AAP inh-1	Platelet DG rel	ABHD5-PLIN5 inh	PfM18AAP inh-2	CTSL1 counter
O=C1N(c2ccc(Cl)c(Cl)c2)CN(Cc2ccccc2)CN1n1cnnc1	7	i	70*	10	6	55*	1
N/C(=N\N=C\c1ccc(O)c(O)c1)c1nonc1N	-1	i	43*	105*	1	25	3
Cc1ccc(C(C2=C(O)CC(C)(C)CC2=O)C2C(=O)CC(C)(C)CC2=O)s1 (configuration not stated)	9	i	11	8	17	/	/
CC1CCCCC1NC(=O)Cn1cc([N+](=O)[O-])ccc1=O (configuration not stated)	-3	/	/	/	-7	/	/
Oc1c(Br)cc(/C=N/Nc2ccc(Cl)nn2)cc1Br	6	i	34*	17	3	-18	0
CCOC(=O)Cc1nnc(NC(=O)c2ccccc2OCC)s1	2	i	3	0	2	/	/
CCc1nnc(NC(=O)CN2C(=O)/C(=C/c3cc(OC)c(OC)c(OC)c3)SC2=S)s1	8	i	33*	-25	-15	-17	1
COc1ccc(C(C)=O)cc1COC(=O)c1cccnc1Cl	15	i	0	2	-10	/	/
COc1ccccc1NC(=O)NC(N)=O	3	i	3	-1	-2	/	/
CSc1ncccc1C(=O)Nc1ncc(C)s1	-3	i	-3	-1	-3	/	/
Cc1[nH]c(C)c(S(=O)(=O)N2CCc3ccccc32)c1C(=O)N1CCCCC1	-2	i	-8	1	-2	/	/
CC(=O)N(c1nc(CCl)cs1)c1cccc(C)c1C	-1	/	5	10	2	/	/
COc1ccccc1OCC(=O)/C=C1/N(C)c2ccccc2C1(C)C	-3	i	-1	2	-5	/	/
O=C1c2ccc([N+](=O)[O-])cc2NC(c2ccco2)N1/N=C/c1ccco1 (configuration not stated)	-1	i	40*	3	-4	-10	0
Oc1ccc(O)c(-c2cnns2)c1	1	i	86*	1	5	90*	1
CCCCn1c(N)c(N(C)C(=O)CCCn2c(=O)oc3ccccc32)c(=O)[nH]c1=O	14	/	/	/	-8	/	/
Cc1ccc(Nc2nc(=O)c3cccnc3s2)cc1	-6	i	6	1	-1	/	/
CCc1nc2ccc(C(=O)NC3CCN(Cc4ccccc4)CC3)cn2c1N(C)Cc1cccs1	8	/	/	/	-1	/	/
COc1ccc(/C=C(\C#N)C(=O)C(C)(C)n2cncn2)cc1	2	i	59*	7	17	-8	-2
O=C(COC(=O)CCc1c[nH]c2ccccc12)NCc1ccc2c(c1)OCO2	-1	i	-7	-4	4	/	/
COc1ccc(N(CC(=O)NCc2ccco2)S(=O)(=O)c2ccccc2)cc1	-8	i	-18	0	4	/	/
CCC(C)Sc1cc(-c2nc3cc(C)ccn3c2NC2CCCCC2)ccc1OC (configuration not stated)	-3	/	/	/	-10	/	/
CCN(CCCNC(=O)C1CCN(S(=O)(=O)c2c(C)[nH]c(=O)[nH]c2=O)CC1)c1cccc(C)c1	0	i	32*	2	0	-23	-2
CCNC(=S)NNC(=O)c1cccs1	2	i	36*	-6	-6	13	1
O=C(CSC1=NCCN1)Nc1cccc([N+](=O)[O-])c1	3	i	18	18	-6	/	/
SMILES	Granule exo inh	Rce1 inh	PfM18AAP inh-1	Platelet DG rel	ABHD5-PLIN5 inh	PfM18AAP inh-2	CTSL1 counter
Cc1occc1C(=O)NNC1=CC(=O)CC(C)(C)C1	-2	i	55*	-2	-2	30*	4
O=C(Nc1nc(=O)c2ccccc2s1)c1ccc(F)cc1	2	i	42*	1	-14	-32	-1
CNC(=S)NNC(=O)c1c(C)nc2cc(C)ccn12	-3	i	47*	1	-7	7	-5
COc1cc(-c2nc3ccc(C)cn3c2Nc2ccc3c(c2)OCCO3)ccc1O	1	i	41*	7	2	41*	-2
O=C(N/C(=C/c1ccc(Cl)cc1)c1nc2ccccc2[nH]1)c1ccco1	-2	i	5	17	-1	/	/
Cc1ccc2sc(C)[n+](CCO)c2c1	-2	i	37*	-2	-13	-5	2
Cc1nnc(NC(=O)c2cc(-c3ccco3)nc3ccccc23)s1	12	i	/	-7	4	/	/
NC(=S)N/N=C/c1coc2ccc(O)cc2c1=O	35	i	69*	12	6	42*	6
COc1cccc(NC(=O)NNC(=O)CCc2ccc(O)c(O)c2)c1	8	i	73*	2	-1	52*	1
O=C(NCCCN1CCOCC1)c1cc(-c2ccc(Cl)c(Cl)c2)on1	16	i	-5	-4	3	/	/
O=S1(=O)CCOC[C@H](CC2CCCCC2)N1Cc1cccc(Cl)c1	0	i	6	1	-3	/	/
Cc1nn(-c2ccccc2)c(Cl)c1CN(C(=O)CCl)c1ccc(Cl)cc1	9	i	1	26	12	/	/
Cn1c(SCC(=O)c2ccc(O)c(O)c2)nnc1-c1cccs1	2	i	46*	-3	-9	8	0
CC1(C)CC(=O)C(C(=S)Nc2ccccc2)=C(NC2CC(C)(C)NC(C)(C)C2)C1	11	i	47*	-7	6	-48	3
COc1cc(/C=N/Nc2ccc(Cl)nn2)cc(OC)c1O	-6	i	39*	13	3	28	3
COc1ccc(C=CC(=O)c2ccc([N+](=O)[O-])cc2)cc1	0	/	/	/	16	/	/
Nc1nc(-c2ccco2)cs1	-1	i	8	0	-10	/	/
O=C(O)Cn1c2ccccc2c2n[nH]c(=S)nc21	1	i	47*	-1	-5	31*	3
CCOC(=O)c1ccc([N+](=O)[O-])c(CS(=O)(=O)c2ccc(Cl)cc2)c1	7	i	1	1	1	/	/
NC(=S)NNC(=O)COc1ccccc1O	-1	i	37*	-5	-5	39*	-2
O=C1CCC(c2ccc(-n3ccnc3)cc2)=NN1	-3	i	/	82*	-1	/	/
FC(F)(F)c1ccccc1NC(=S)Nn1cnnc1	2	i	75*	/	-2	56*	-2
Cc1onc(-c2c(Cl)cccc2Cl)c1NC(=O)NNc1ccccn1	4	/	40*	15	0	13	3

From PubChem
